ChEMBL document CHEMBL3988442, “University of Dundee, Small-Polar-MMV Screening Library” (2021)
For some assays here: Results with a measured potency or affinity are listed apart.

Tests used:
Parameters in all cases: scale not given: direction of the effect not stated beside the values
[1] = target: Protein translocase subunit SecA (Escherichia coli (strain K12)) (UniProt P10408); test: Assay to Identify E. coli SecA ATPase Inhibitors; format: functional; details: 30 µM
[2] = target: T1, Ubiquitin-activating enzyme e1, putative (Leishmania donovani (strain BPK282A1)) (UniProt E9BSI1); test: Leishmania donovani Ubiquitin Activating Enzyme (LdE1); format: functional; details: 30 µM
T1 sequence (whole entry): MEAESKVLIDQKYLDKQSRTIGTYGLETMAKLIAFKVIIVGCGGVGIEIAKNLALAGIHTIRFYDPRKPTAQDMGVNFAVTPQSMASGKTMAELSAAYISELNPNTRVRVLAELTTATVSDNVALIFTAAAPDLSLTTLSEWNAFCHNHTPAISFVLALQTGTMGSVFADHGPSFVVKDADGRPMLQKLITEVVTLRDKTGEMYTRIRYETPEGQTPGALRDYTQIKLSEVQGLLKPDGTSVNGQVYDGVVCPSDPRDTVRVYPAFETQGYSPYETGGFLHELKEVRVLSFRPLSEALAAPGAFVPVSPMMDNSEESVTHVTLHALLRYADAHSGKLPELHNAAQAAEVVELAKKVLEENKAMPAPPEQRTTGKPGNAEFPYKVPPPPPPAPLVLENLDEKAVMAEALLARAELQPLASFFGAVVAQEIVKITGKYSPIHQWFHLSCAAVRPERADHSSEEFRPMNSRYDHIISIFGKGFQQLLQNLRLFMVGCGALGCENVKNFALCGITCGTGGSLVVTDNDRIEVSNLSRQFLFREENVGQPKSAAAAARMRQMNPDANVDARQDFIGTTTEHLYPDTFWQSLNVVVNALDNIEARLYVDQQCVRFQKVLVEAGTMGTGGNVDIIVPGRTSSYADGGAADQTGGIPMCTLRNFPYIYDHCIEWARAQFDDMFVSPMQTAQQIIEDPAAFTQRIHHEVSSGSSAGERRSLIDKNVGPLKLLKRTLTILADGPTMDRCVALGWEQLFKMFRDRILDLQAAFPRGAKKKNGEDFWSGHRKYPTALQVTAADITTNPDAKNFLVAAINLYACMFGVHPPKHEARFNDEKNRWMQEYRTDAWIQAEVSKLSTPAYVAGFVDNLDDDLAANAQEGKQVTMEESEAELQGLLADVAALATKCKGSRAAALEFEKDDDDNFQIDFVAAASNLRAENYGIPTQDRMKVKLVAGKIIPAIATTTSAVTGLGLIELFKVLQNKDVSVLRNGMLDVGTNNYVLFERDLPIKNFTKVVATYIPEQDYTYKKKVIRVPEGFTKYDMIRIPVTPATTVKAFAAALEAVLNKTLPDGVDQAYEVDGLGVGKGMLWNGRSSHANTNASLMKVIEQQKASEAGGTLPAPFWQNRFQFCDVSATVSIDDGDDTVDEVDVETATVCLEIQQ

[3] = target: AMP-activated protein kinase, AMPK (Homo sapiens) (UniProt P54646+O43741+P54619+Q9UGJ0+Q9Y478+Q13131+Q9UGI9); test: AMP-dependent Kinase enzyme assay. An in vitro enzyme assay that detects ADP turnover that is directly proportional to AMPK activity. This uses naive AMPK that is activated during the assay with MK-8722; format: functional; details: 30 µM
[4] = target: Sialic acid-binding Ig-like lectin 9 (Homo sapiens) (UniProt Q9Y336); test: Hs-Siglec9 ALPHAscreen SOP 20170721; details: 10 µM
Sequence of Sialic acid-binding Ig-like lectin 9 (Homo sapiens) (Q9Y336 whole entry): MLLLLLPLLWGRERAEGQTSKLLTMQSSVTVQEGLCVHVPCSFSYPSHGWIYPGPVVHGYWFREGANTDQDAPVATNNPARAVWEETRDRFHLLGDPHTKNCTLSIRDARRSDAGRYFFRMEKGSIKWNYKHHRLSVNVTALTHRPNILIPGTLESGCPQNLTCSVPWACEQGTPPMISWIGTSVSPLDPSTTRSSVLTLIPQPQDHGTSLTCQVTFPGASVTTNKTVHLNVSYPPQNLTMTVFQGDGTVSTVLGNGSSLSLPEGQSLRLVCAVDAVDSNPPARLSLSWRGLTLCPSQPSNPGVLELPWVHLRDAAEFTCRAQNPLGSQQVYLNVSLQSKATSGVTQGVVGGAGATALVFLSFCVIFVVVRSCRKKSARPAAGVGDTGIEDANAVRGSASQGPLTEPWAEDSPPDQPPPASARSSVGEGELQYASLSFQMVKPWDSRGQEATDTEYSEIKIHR

Trypanosoma cruzi = test: Trypanosoma cruzi phosphomannomutase and mannose-1-phosphate guanylyltransferase assay; format: functional; details: 10 µM
[5] = target: T2, Arginase-2, mitochondrial (Homo sapiens) (UniProt P78540); test: in vitro enzyme assay to detect the production of urea directly proportional to the activity of Arginase II; format: functional; details: 33.3 µM; note: in the data most compounds retested in dose-response had high values
T2 sequence (whole entry): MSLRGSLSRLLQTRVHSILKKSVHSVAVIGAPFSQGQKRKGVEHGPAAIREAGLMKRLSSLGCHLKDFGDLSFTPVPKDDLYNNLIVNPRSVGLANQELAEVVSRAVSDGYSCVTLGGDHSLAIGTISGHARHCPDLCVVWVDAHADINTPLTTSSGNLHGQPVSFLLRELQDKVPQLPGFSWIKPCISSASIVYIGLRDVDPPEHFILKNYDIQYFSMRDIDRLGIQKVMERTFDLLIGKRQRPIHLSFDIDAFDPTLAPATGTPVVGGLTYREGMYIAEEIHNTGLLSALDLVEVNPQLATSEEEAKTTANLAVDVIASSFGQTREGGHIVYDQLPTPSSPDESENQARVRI

[6] = target: T3, Proteasome subunit beta (Trypanosoma cruzi) (UniProt O96673); test: Trypanosoma cruzi proteasome chymotrypsin-like activity (TcProtChymo) assay.; note: in the data most compounds retested in dose-response had high values; format: functional; details: 9.37 µM
T3 sequence (whole entry): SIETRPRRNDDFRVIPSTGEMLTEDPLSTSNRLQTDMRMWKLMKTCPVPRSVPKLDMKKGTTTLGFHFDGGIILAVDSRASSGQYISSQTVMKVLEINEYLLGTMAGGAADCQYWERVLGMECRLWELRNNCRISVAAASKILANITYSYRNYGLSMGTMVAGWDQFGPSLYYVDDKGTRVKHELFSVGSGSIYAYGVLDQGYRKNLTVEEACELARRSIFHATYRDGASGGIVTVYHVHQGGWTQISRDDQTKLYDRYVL

Homo sapiens = species: Homo sapiens; test: To identify inhibition of the IFN signalling (Jak-Stat) pathway via expression of an eGFP reporter gene under the control of an IFN-stimulated response element (ISRE) containing MxA promoter.; format: functional; details: 30 µM
[7] = target: T4, Tyrosyl-tRNA synthetase, putative (Trypanosoma cruzi (strain CL Brener)) (UniProt Q4DSP6); test: Trypanosoma cruzi tyrosyl tRNA synthetase (TcYRS) _High Tyrosine SOP; format: functional; details: 30 µM; note: in the data most compounds retested in dose-response had high values
T4 sequence (whole entry): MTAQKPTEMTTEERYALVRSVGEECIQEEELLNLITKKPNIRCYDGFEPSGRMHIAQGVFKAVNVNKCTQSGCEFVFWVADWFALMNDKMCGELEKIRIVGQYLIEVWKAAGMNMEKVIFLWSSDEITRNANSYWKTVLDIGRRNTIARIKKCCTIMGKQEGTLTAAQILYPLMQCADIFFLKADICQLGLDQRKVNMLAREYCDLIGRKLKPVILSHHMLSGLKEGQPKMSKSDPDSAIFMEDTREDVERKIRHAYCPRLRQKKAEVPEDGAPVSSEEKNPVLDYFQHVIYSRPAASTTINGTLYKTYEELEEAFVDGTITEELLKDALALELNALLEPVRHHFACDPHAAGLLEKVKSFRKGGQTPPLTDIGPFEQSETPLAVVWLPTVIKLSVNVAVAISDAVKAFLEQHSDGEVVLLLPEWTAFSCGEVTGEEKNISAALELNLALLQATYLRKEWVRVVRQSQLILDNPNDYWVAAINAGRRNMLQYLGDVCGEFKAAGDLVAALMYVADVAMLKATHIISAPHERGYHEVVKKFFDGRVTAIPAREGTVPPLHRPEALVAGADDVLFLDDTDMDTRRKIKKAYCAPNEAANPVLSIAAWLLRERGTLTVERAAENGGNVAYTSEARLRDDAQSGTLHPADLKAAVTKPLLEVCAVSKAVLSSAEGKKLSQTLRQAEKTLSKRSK

[8] = target: T4, Tyrosyl-tRNA synthetase, putative (Trypanosoma cruzi (strain CL Brener)); test: Trypanosoma cruzi tyrosyl tRNA synthetase (TcYRS) SOP; format: functional; details: 30 µM
[9] = target: Chromo domain-containing protein 1 (Saccharomyces cerevisiae (strain ATCC 204508 / S288c) (Baker's yeast)) (UniProt P32657); test: ScCHD-1 Enzyme Inhibition Assay; format: functional; details: 30 µM; note: in the data most compounds retested in dose-response had high values
Sequence of Chromo domain-containing protein 1 (Saccharomyces cerevisiae (strain ATCC 204508 / S288c) (Baker's yeast)) (P32657 whole entry, the tested form may be a part): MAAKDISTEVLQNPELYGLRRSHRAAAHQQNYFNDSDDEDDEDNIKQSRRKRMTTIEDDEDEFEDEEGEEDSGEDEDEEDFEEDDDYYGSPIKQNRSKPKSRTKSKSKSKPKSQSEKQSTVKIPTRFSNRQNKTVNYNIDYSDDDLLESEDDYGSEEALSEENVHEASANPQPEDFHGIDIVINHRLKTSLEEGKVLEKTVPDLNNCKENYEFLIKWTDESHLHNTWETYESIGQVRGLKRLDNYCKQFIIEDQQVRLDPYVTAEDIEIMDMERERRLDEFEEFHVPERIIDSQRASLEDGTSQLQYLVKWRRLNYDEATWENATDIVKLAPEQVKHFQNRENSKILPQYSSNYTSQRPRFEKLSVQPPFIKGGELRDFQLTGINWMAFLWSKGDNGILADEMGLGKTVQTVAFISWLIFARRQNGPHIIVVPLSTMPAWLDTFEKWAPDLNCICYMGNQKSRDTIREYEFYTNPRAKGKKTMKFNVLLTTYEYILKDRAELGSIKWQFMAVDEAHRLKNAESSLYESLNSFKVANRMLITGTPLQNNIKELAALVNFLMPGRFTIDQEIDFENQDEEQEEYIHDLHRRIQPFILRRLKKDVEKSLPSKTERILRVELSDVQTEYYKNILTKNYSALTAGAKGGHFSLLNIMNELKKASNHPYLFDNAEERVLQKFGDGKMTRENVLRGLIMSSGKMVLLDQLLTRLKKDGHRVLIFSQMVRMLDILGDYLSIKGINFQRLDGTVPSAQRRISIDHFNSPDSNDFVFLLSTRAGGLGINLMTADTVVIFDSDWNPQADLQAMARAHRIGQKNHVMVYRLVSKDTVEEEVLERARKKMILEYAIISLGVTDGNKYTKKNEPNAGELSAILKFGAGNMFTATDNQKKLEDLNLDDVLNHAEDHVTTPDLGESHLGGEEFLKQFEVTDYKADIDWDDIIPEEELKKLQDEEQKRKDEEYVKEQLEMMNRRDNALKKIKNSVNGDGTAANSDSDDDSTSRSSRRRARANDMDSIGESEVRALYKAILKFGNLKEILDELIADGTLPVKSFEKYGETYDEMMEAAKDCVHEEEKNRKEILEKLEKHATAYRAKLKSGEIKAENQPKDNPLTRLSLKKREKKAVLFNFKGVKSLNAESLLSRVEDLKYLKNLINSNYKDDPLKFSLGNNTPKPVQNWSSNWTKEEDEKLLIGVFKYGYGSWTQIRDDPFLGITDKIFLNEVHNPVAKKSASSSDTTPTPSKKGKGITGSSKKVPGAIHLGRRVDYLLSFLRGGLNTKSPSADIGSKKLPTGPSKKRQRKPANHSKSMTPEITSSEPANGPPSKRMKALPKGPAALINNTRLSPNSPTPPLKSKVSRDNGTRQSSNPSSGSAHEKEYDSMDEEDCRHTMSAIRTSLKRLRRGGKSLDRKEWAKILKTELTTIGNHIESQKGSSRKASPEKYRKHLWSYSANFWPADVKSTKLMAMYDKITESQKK

Sequence of Protein translocase subunit SecA (Escherichia coli (strain K12)) (P10408 whole entry): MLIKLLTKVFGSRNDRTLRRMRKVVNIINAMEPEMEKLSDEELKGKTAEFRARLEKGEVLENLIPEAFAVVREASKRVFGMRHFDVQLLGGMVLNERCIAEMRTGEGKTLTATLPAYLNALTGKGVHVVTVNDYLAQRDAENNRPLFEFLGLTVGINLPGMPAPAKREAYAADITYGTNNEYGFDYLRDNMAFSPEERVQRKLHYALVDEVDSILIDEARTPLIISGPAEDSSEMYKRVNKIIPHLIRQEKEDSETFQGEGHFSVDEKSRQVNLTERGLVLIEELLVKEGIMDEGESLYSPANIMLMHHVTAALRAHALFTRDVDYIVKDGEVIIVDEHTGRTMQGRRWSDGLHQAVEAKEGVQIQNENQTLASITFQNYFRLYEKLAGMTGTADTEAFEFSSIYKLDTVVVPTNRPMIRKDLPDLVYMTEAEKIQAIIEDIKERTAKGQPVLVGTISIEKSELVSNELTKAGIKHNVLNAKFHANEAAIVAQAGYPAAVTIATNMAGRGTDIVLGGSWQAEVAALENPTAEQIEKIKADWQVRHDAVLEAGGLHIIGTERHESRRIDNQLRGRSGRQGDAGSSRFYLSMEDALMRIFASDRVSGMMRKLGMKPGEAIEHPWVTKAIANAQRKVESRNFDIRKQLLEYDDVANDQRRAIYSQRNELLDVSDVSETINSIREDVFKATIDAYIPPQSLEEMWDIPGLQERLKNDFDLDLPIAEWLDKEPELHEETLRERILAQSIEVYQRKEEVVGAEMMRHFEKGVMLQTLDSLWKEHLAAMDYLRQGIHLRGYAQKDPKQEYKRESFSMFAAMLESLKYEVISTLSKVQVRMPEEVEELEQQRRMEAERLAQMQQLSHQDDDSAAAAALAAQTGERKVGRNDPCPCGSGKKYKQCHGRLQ

| Structure (SMILES) | Percent Effect [1] [%] | Percent Effect [2] [%] | Percent Effect [3] [%] | Percent Effect [4] [%] | Percent Effect (Trypanosoma cruzi) [%] | Percent Effect [5] [%] | Percent Effect [6] [%] | Percent Effect (Homo sapiens) [%] | Percent Effect [7] [%] | Percent Effect [8] [%] | Percent Effect [9] [%] |
| --- | --- | --- | --- | --- | --- | --- | --- | --- | --- | --- | --- |
| CCC1c2cccn2CCN1C(=O)c1ccc2nonc2c1 (configuration not stated) | -6.68 | -1.39 | -3.32 | -10.2 | -3.79 | 0 | 11.6 | -4.01 | 3.16 | -2.56 | 2.02 |
| CCN1CC(C(=O)N2CCC(Oc3ccccc3C)CC2)CC1=O (configuration not stated) | -1.72 | 2.74 | 2.75 | 3.46 | -7.94 | 2 | 8.65 | 7.65 | 3.12 | 21 | -0.203 |
| Cc1nc(C2CCN(C(=O)c3ccc(=O)n(C)c3)CC2)c2sccn12 | -2.51 | 4.05 | 3.65 | 3.19 | 1.58 | -3.02 | 10.4 | 3.58 | 3.23 | 6.49 | -13.8 |
| COC(=O)c1cccn1C1CCN(C(=O)c2cn[nH]c2C)CC1 | -3.48 | 10.4 | 0.41 | 9.63 | 4.31 | 0.356 | 8.11 | 21 | 6.8 | 19.5 | -9.12 |
| CCCNC(=O)CN1CCC(C(=O)Nc2cnn(CC)c2)CC1 | -4.73 | 18.4 | -9.54 | -8.7 | -5.13 | 3.24 | 3.98 | 7.34 | 6.4 | 18.5 | -3.68 |
| O=C(c1ccsc1)N1CC[C@H]2C[C@@H](c3nnc(C4CC4)o3)O[C@@H]2C1 | -1.93 | 7.79 | 1.35 | -4.04 | -1.08 | 12.3 | 19.5 | -4.29 | 2.12 | 11.5 | -7.52 |
| CC(C)c1nn(C)c(N(C)C)c1CNCc1ccc2c(c1)OCO2 | -3 | 7.89 | -15.5 | 1.82 | -7 | 2.16 | -2.45 | -9 | -0.493 | 11.1 | 0.321 |
